About 1,900 (0.58%) of roughly 330,000 compounds were called active. Not shown: some 4% with an inconclusive outcome. The list is a sample of the results. Potency and affinity values are given separately. Unmarked numbers belong to inactive results. Rule as the data show it: inconclusive = inhibition above about 70% without an active follow-up result; inactive = below that.
experiment: M. tuberculosis growth inhibition, HTS (AID 449762);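 also: bacterial growth assessed after seven days of incubation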; conditions: M. tuberculosis H37Rv growth inhibition, 7H9 media; at 25 µM; stronger effect = higher value

SMILES | inhibition
O=C(CN(C(=O)CNC(=O)c1cccs1)c1ccc(F)cc1)NC1CCCC1 | -5.64%
Cc1ccc(C(=O)Nc2cnc3sc(C)nn3c2=O)cc1 | -8.53%
CC1=C(C(=O)OCC2CCCO2)C(c2ccc(C)cc2)C2=C(CCCC2=O)N1 (centres undefined) | -4.69%
COc1ccc(C2COc3cc(O)ccc3C2)c(OC)c1O (centres undefined) | -7.8%
CCCSc1nnc(CSc2nc3nc(C)cc(C)n3n2)o1 | 6.82%
CCCCSc1nnc(CSc2nc3nc(C)cc(C)n3n2)o1 | -4.57%
CC1Cn2c(nc3sc4c(c3c2=O)CCC4)N1CCO (centres undefined) | 3.69%
Cc1ccc(C(=O)N2CCN(c3ccc(C(F)(F)F)cn3)CC2)cc1 | -8.18%
O=C(c1ccccn1)N1CCN(c2ccc(C(F)(F)F)cn2)CC1 | -9.2%
CS(=O)(=O)N(CC(=O)Nc1ccc(C(N)=O)cc1)C1CCCCC1 | 0.92%
CN(CC(=O)Nc1cccc(F)c1)C(=O)CCN1C(=O)C2CC=CCC2C1=O (centres undefined) | -7.97%
Cc1ccc(C(=O)N2CCC3(CC2)NCCc2[nH]cnc23)cc1 | 0.45%
CCOC(=O)c1c(-c2ccccc2)c2cc(OC)ccc2n1CCCN(C)C | 47.1%
Cn1c(=O)c(C(=O)NNC(=O)c2ccccc2Br)c(O)c2ccccc21 | 45.1%
Cn1c(=O)c(C(=O)NNC(=O)c2ccccc2Cl)c(O)c2ccccc21 | 53.6%
Cc1ccc(C(=O)N/C(=C\c2cccnc2)c2nc3ccccc3[nH]2)cc1 | -7.38%
Cc1ccc(C(=O)N/C(=C\c2cccs2)c2nc3ccccc3[nH]2)cc1 | -6.82%
CC(C)[C@@]1(c2ccc(Cl)cc2)ON(c2ccccc2C(F)(F)F)C1=O | -3.69%
CCn1c(C)c(C)c2cc(C(=O)NCCCN3CCCC3)ccc21 | -0.8%
O=C(NC(=S)Nc1nc2c(s1)CCCC2)c1ccccc1 | 2.45%

SMILES | inhibition
O=C(Nc1nc2c(s1)CCCC2)Oc1ccccc1 | -2.24%
O=C(COc1ccc([N+](=O)[O-])cc1)N/N=C/c1cc([N+](=O)[O-])ccc1N1CCOCC1 | 3.18%
CCC(C)NC(=O)CNC(=S)N(Cc1ccccc1)Cc1cccnc1 (centres undefined) | -7.33%
Cc1ccc(NCC(O)C(O)C(O)CO)cc1C (centres undefined) | -7.11%
COc1ccc(N(C(=O)/C=C/C(=O)Nc2cc(C)on2)C(C(=O)NC2CCCC2)c2ccccc2C)cc1 (centres undefined) | 40%
Cc1cc(NC(=O)CCC(=O)N(c2ccccc2)C(C(=O)NC2CCCC2)c2ccccc2C)no1 (centres undefined) | 0.1%
CCCCCn1c(CCC(=O)Oc2ccccc2OC)nc2c1c(=O)[nH]c(=O)n2CCCC | 4.88%
COc1ccccc1CNC(=O)COC(=O)c1ccccc1SCC(=O)N1CCCC1 | 1.81%
COc1ccccc1OCC(=O)N(Cc1nnc(-c2ccccc2Cl)o1)C1CC1 | 0.28%
COCCN(Cc1ccccc1)P(=O)(O)c1ccccc1OCC(=O)O | -0.51%
C/C(O)=C/c1nc2ccccc2[nH]c1=O | 3.14%
Cc1ccc2oc(=O)c(/C=C(\O)c3ccccc3)nc2c1 | -2.76%
CC(=O)Nc1ccc(NC(=O)C(C)Oc2ccc(C)nc2[N+](=O)[O-])cc1 (centres undefined) | 6.29%
CCN(CCn1cccn1)C(=O)c1cc(COc2cccc3cccnc23)on1 | -3.82%
Cc1ccc(C(=O)N2CCN(CCNC(=O)C(=O)NCc3ccc(Cl)cc3)CC2)cc1 | 4.33%
CC(C)(C)c1ccc(C(=O)N2CCN(CCNC(=O)C(=O)NCc3ccccc3)CC2)cc1 | -0.83%
O=C(Nc1ccccc1)N(CCCN1CCOCC1)Cc1ccccc1F | -5.07%
CCOC(=O)N1CCC2(CC1)CC(=O)c1c(ccc3oc(C(=O)O)c(C)c13)O2 | -2.67%
c1ccc2c(c1)CC(N1CCCCC1)c1ccccc1S2 (centres undefined) | 0.42%
COc1ccc2c(c1)CC(N1CCN(C)CC1)c1cc(OC)ccc1S2 (centres undefined) | 9.95%

SMILES | inhibition
O=C(Nc1cc([N+](=O)[O-])ccc1C(=O)NCCN1CCOCC1)c1ccccc1 | 5.18%
COCCn1c(SCc2nnc(-c3ccc(OC)c(OC)c3)o2)nnc1-c1ccncc1 | 5.88%
Cc1ccc(-c2nnc(NCc3nc4ccccc4[nH]3)c3ccccc23)cc1S(=O)(=O)N(C)C | -2.52%
Cn1c(-c2sc3cc(C(F)(F)F)cnc3c2-c2ccccn2)n[nH]c1=S | -2.76%
O=C(OCC(=O)N1CCCC1)c1ccccc1O | 3.14%
O=C(OCC(=O)N1CCCCCC1)c1ccccc1Br | 4.05%
CC1CN(C(=O)COC(=O)c2ccc(F)cc2Cl)CC(C)O1 (centres undefined) | 6.83%
CC12CCC(C(=O)NCCCN3CCOCC3)(C(Br)C1=O)C2(C)C (centres undefined) | -0.09%
Cc1cc(Cc2c(O)[nH]c(=S)[nH]c2=O)ccc1OC(C)C | -6.7%
COC(=O)C1(CC2CC(c3ccccc3)=NO2)CCN(C(=O)OC(C)(C)C)CC1 (centres undefined) | 3.82%
Cc1cc(Cl)ccc1OCCCC(=O)NN | 13.1%
Cc1cc(Cl)ccc1OCCCC(N)=O | -4.53%
CCc1ccc(/C=C2/SC(=S)N(CCC(=O)NCCCN3CCOCC3)C2=O)cc1 | -8.2%
CN1CCN(c2ccc(NC(=O)c3ccc(-c4cccc([N+](=O)[O-])c4)o3)cc2)CC1 | 0.14%
CC(C)(C)C(=O)N1CCN(c2ccc(NC(=O)c3ccco3)cc2)CC1 | 2.75%
COCCN1CCN(C(=O)c2cc(COc3cc(C)ccc3C)on2)CC1 | -2.97%
Cc1cnc(NC(=O)CC2CCCC2)s1 | 1.33%
Cc1cnc(NC(=O)C2CCC(C(C)(C)C)CC2)s1 (centres undefined) | -5.46%
Cc1cccc(NC(=O)COC(=O)c2ccc3c(=O)n4c(nc3c2)CCC4)c1 | 0.33%

From PubChem BioAssay AID449762 (Southern Research Specialized Biocontainment Screening …, 2010)
